Calls of active or inactive are those of the source. Calls follow the shape of the dose curve; as a rule, active = well fitted curve in the direction sought with a large enough effect; inconclusive = small, poorly fitted or top-dose-only effect, or effect the other way, or another doubt; inactive = no such curve, though single readings can be large or run the other way.
assay: qHTS for inhibitors of adenylyl cyclases using a fission yeast platform: a pilot screen against the NCATS LOPAC library (AID 1347410); conditions: S. pombe CHP2027, fbp1-GFP fluorescence, 18 h, yeast expressing mammalian AC9 and human GNAS; series mostly up to 57.5 µM; activity, positive = inhibition (GFP gain): at the top concentration
Description: PI: Charles S. Hoffman Ph.D
Boston College, 140 Commonwealth Ave., Chestnut Hill, MA
Assay Development and Screening Technology Laboratory (ADST)
National Center for Advancing Translational Sciences (NCATS), Rockville, MD
National Institute of Health (NIH), Bethesda, Maryland
The fission yeast Schizosaccharomyces pombe uses a cAMP signaling pathway to link glucose-sensing to Protein Kinase A activity in order to regulate cell growth, sexual development, gluconeogenesis, and exit from stationary phase. Here, we describe the successful functional expression of all ten mammalian adenylyl cyclase (AC) genes, along with the human GNAS G-alpha gene in this organism. By measuring expression of a PKA-repressed fbp1-GFP reporter together with direct measurements of intracellular cAMP levels, one can detect both basal AC activity from all ten AC genes as well as GNAS-stimulated activity from eight of the nine transmembrane ACs (tmACs; AC2-AC9).
Further confirmation and validation of active compounds lead to the identification of diphenyleneiodonium chloride (DPI) as an inhibitor of basal AC activity. This fluorescence based fbp1-GFP-GNAS screening technology could facilitate the development of therapeutic compounds that target GNAS or the ACs, an area in which there is significant unmet need.
The gain-of-signal output is not substantially affected by cytotoxic compounds within the library.
Getz RA, et al., A fission yeast platform for heterologous expression of mammalian adenylyl cyclases and high throughput screening, Cellular Signaling, 2019, 60: 114-121. doi.org/10.1016/j.cellsig.2019.04.010.
PROTOCOL TABLE (as described by Inglese J, Shamu CE and Guy RK. 2007)
SEQUENCE No. (e.g., 1, 2, 3, etc.); […] (e.g., Cells, Incubation, Reagent, etc.); VALUE; DESCRIPTION.
1; Dispense growth medium; 2 uL; black, clear bottom, low base, 1536-well Aurora assay plate.
2; Compounds and control; 23 nL; Kalypsis pin tool (Wako USA) equipped with a 1536-well pin head to transfer to the assay plates.
3; Dispense yeast cells; 2 uL; CHP2027 cells.
4; Incubation; 18 hours (dark at 30C); Non-humidified microbial incubator.
5; Detector; 425V; Fluorescence; laser scanning cytometry.
NOTES (numbers refer to Sequence numbers above)
1. S. pombe growth medium EMM containing histidine, lysine, and uracil was initially dispensed into the assay plate to avoid yeast contamination using a Multidrop Combi dispenser (Thermo Fisher Scientific).
2. 10 mM stock solution of DPI (Sigma-Aldrich D2926) dissolved in DMSO was used as a 16-point dose response positive control, while 1.11 mM DPI stock solution was used as a single point max response positive control. Solvent DMSO was used as the negative control. Control DPI was transferred as a single-dose (column 3; rows 1-32; 1.11 mM stock), and multi-dose (column 4; rows 1-32; 10mM stock; 1:1.5 dilution; 16pnt titration) positive controls. Vehicle control DMSO was pinned into column 1-2, rows 1-32. Lopac compounds were pinned into columns 5-48 resulting to a final concentration range 57 µM to 78.4 nMControl DPI stock (10 mM) was prepared by dissolving 10 mg in 3.18 mL DMSO; while 1.11 mM DPI stock was prepared by mixing 100 uL of 10 mM DPI with 800 uL DMSO. To create the control plates, we initially start with a 384-well compound working plate. With a repeater pipette, (a.) 16 uL/well of 1.11 mM DPI was added to column 3; (b.) 16 uL/well of DMSO was added into rows 2-16 of column 4; (c.) 50 uL/well of DPI added to rows 1 and 2 of column 4; (d.) 32 uL serial dilution (two-thirds-fold) from rows 2 to 16 of column 4 with manual pipette. From the 384-well compound working plate, 7 uL of respective control compound was transferred to respective columns of the 1536-well compound plate using a multichannel pipette.
3. S. pombe CHP2027 (AC9-GNAS-PDE4D2) expressing fbp1-GFP cells were grown at 30C in EMM medium containing histidine, lysine, and uracil. […]

Row | SMILES | activity, positive = inhibition (GFP gain)
1 | COc1cc2c(cc1O)CC[C@@H]1[C@@H]2CC[C@]2(C)[C@@H](O)CC[C@@H]12 | -0.007% (inactive)
2 | CNCCC=C1c2ccccc2CCc2ccccc21 | -0.438% (inactive)
3 | N[C@@H](Cc1cnc[nH]1)C(=O)O | -0.438% (inactive)
4 | CCCn1c(=O)[nH]c(=O)c2[nH]cnc21 | 0.698% (inactive)
5 | CC(CCc1ccccc1)NCC(O)c1ccc(O)c(C(N)=O)c1 (centres undefined) | -0.438% (inactive)
6 | C[C@]12CC[C@@H]3c4ccc(O)cc4CC[C@H]3[C@@H]1CC[C@@H]2O | -0.0719% (inactive)
7 | Oc1ccc(O)cc1 | 0.202% (inactive)
8 | CC(C)COC(=O)OCN1C(=O)CN(CCN2CC(=O)N(COC(=O)OCC(C)C)C(=O)C2)CC1=O | -0.438% (inactive)
9 | CCC(NC(C)C)C(O)c1ccc(O)c(O)c1 (centres undefined) | 0.253% (inactive)
10 | CNCCC(Oc1ccccc1C)c1ccccc1 (centres undefined) | 0.875% (inactive)
11 | CC(C)C[C@H]1C(=O)N2CCC[C@H]2[C@]2(O)O[C@](NC(=O)[C@@H]3C=C4c5cccc6[nH]c(Br)c(c56)C[C@H]4N(C)C3)(C(C)C)C(=O)N12 | -0.438% (inactive)
12 | COC(=O)[C@H]1[C@H]2C[C@H]3c4[nH]c5ccccc5c4CCN3C[C@H]2CC[C@@H]1O | -0.438% (inactive)
13 | CN1C2CCC1CC(OC(=O)c1c[nH]c3ccccc13)C2 (centres undefined) | 0.633% (inactive)
14 | CC[C@H](C)C(=O)O[C@H]1CCC=C2C=C[C@H](C)[C@H](CC[C@@H]3C[C@@H](O)CC(=O)O3)[C@H]21 | 4.92% (inactive)
15 | N[C@H](CO)C(=O)O | -0.438% (inactive)
16 | C[C@@H]1C(=O)NC2=Nc3cccc(Cl)c3CN21 | -0.438% (inactive)
17 | CC1(C)CCC(NC(=O)[C@@H](N)CCC(=O)O)CC1 | -0.438% (inactive)
18 | C[N+]1(CCCCC[N+]2(C)CCCC2)CCCC1 | 0.16% (inactive)
19 | CCCC1O[C@@H]2C[C@H]3[C@@H]4CCC5=CC(=O)C=C[C@]5(C)[C@H]4[C@@H](O)C[C@]3(C)[C@]2(C(=O)CO)O1 (some centres undefined) | 0.0626% (inactive)
20 | C1CCc2nnnn2CC1 | 0.109% (inactive)
21 | O=C1CCC(c2ccc(-n3ccnc3)cc2)=NN1 | -0.0951% (inactive)
22 | Nc1cc(Cl)c(NC2=NCCN2)c(Cl)c1 | -0.438% (inactive)
23 | O=C(O)c1cc2cc(Cc3cccnc3)ccc2o1 | -0.438% (inactive)
24 | CC(=O)O[C@H]1C[C@@H]2CC[C@@H]3[C@H](CC[C@@]4(C)[C@H]3C[C@H]([N+]3(C)CCCCC3)[C@@H]4OC(C)=O)[C@@]2(C)C[C@@H]1[N+]1(C)CCCCC1 | -0.438% (inactive)

From PubChem BioAssay (NCATS)
